Common to all, as to parameters: scale not given: direction of the effect not stated beside the values
The target in assay [1] is Protein translocase subunit SecA (Escherichia coli (strain K12)) (UniProt P10408). In words: Assay to Identify E. coli SecA ATPase Inhibitors. The conditions noted are these: 30 µM. The assay is classed as functional.
In assay [2] the target is T1, Ubiquitin-activating enzyme e1, putative (Leishmania donovani (strain BPK282A1)) (UniProt E9BSI1).
T1 sequence (whole entry): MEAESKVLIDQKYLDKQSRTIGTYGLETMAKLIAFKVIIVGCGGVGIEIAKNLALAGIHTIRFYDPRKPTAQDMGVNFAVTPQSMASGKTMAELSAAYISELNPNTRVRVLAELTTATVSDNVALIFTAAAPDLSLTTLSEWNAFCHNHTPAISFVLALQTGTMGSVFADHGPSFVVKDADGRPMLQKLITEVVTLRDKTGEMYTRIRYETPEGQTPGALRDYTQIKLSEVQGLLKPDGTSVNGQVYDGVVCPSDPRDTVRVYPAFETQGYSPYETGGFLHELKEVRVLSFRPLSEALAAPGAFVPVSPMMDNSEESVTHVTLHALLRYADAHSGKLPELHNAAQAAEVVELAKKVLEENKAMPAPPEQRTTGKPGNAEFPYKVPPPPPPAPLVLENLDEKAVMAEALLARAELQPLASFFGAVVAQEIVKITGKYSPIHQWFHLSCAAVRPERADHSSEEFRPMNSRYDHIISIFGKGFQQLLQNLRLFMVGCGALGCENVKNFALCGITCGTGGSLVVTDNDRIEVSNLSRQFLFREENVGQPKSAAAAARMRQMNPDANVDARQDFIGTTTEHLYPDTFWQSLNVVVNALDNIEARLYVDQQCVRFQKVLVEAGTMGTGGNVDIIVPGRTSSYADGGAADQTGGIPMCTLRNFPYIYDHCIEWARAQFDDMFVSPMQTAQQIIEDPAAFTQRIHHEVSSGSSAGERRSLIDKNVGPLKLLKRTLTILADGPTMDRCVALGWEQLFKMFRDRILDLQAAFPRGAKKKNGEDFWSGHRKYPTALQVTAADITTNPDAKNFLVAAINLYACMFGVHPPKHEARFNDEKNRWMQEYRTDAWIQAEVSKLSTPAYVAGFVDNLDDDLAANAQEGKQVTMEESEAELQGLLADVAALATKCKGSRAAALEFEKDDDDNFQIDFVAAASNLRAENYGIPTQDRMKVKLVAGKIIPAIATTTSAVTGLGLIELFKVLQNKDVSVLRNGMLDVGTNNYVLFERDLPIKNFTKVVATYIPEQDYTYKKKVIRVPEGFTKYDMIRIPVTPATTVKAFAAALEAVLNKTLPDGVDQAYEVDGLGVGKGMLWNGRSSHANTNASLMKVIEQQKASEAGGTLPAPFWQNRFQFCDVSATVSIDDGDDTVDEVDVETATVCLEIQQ
Nature of the assay: Leishmania donovani Ubiquitin Activating Enzyme (LdE1). It is filed as functional. The conditions noted are these: 30 µM.

The target in assay [3] is Sialic acid-binding Ig-like lectin 9 (Homo sapiens) (UniProt Q9Y336). In words: Hs-Siglec9 ALPHAscreen SOP 20170721. The conditions noted are these: 10 µM. For orientation: In Alpha technology, singlet oxygen from a donor bead excites a nearby acceptor bead.
Chain of Sialic acid-binding Ig-like lectin 9 (Homo sapiens) (Q9Y336 whole entry): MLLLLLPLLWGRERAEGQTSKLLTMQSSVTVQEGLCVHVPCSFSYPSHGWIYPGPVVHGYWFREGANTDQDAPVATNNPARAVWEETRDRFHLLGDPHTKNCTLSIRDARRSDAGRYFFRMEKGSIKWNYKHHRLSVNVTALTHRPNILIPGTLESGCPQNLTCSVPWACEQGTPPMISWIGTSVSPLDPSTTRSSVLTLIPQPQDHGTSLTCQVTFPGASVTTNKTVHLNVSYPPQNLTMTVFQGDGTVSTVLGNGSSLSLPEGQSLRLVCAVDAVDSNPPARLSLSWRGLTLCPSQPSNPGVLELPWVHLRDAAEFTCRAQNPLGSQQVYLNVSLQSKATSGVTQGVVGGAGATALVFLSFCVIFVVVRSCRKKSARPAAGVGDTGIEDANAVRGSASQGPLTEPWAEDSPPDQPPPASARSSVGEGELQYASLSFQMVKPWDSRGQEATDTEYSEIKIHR
The subject of assay [4] is Trypanosoma cruzi. Nature of the assay: Trypanosoma cruzi phosphomannomutase and mannose-1-phosphate guanylyltransferase assay. The assay is classed as functional. The following applies: 10 µM.
Assay [5] deals with T2, Arginase-2, mitochondrial (Homo sapiens) (UniProt P78540).
T2 sequence (whole entry): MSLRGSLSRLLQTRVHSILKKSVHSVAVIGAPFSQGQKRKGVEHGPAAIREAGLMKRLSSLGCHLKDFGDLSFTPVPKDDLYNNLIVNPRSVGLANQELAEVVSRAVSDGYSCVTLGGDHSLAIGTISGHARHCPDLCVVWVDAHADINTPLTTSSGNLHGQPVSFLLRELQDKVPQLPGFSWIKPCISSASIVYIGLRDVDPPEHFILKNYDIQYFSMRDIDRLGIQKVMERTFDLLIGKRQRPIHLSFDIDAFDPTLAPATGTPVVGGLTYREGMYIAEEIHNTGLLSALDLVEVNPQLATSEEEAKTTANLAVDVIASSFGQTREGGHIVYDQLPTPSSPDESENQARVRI
Nature of the assay: in vitro enzyme assay to detect the production of urea directly proportional to the activity of Arginase II. Further: in the data most compounds retested in dose-response had high values. The conditions noted are these: 33.3 µM. The assay is classed as functional.

For assay [6], the target named is T3, Proteasome subunit beta (Trypanosoma cruzi) (UniProt O96673).
T3 sequence (whole entry): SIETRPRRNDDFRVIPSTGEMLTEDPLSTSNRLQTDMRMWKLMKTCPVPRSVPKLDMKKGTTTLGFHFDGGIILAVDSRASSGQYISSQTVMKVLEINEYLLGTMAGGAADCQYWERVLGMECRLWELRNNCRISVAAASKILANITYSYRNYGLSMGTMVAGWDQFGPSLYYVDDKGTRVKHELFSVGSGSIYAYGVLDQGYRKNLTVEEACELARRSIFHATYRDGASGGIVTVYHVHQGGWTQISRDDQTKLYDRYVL
Nature of the assay: Trypanosoma cruzi proteasome chymotrypsin-like activity (TcProtChymo) assay. Further: in the data most compounds retested in dose-response had high values. It is filed as functional. The conditions noted are these: 9.37 µM.

The species named for assay [7] is Homo sapiens. Nature of the assay: To identify inhibition of the IFN signalling (Jak-Stat) pathway via expression of an eGFP reporter gene under the control of an IFN-stimulated response element (ISRE) containing MxA promoter. The assay is classed as functional. The conditions noted are these: 30 µM. (In general: Reporter assays use an easily measured gene product as a stand-in for the process of interest.)

The target of assay [8] is T4, Tyrosyl-tRNA synthetase, putative (Trypanosoma cruzi (strain CL Brener)) (UniProt Q4DSP6).
T4 sequence (whole entry): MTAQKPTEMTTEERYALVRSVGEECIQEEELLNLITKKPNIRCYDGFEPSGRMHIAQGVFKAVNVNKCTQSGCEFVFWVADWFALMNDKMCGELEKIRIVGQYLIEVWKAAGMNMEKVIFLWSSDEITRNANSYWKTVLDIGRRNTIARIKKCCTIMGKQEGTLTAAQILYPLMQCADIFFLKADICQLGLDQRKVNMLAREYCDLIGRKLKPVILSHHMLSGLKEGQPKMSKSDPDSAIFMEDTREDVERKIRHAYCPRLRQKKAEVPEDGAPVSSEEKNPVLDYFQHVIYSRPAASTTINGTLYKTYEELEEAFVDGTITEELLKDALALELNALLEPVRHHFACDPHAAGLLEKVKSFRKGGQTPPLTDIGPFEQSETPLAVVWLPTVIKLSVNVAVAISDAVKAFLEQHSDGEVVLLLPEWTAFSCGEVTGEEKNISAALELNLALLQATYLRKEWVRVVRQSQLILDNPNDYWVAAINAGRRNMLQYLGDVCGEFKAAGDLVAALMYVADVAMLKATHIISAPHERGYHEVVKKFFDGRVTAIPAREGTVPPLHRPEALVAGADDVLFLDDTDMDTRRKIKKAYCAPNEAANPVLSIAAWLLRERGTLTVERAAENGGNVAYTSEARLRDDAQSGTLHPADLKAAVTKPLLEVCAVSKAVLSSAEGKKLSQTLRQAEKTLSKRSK
In words: Trypanosoma cruzi tyrosyl tRNA synthetase (TcYRS) _High Tyrosine SOP. Further: in the data most compounds retested in dose-response had high values. The conditions noted are these: 30 µM. It is filed as functional.

In assay [9] the target is T4, Tyrosyl-tRNA synthetase, putative (Trypanosoma cruzi (strain CL Brener)). In words: Trypanosoma cruzi tyrosyl tRNA synthetase (TcYRS) SOP. The assay is classed as functional. The following applies: 30 µM.
Assay [10] deals with Chromo domain-containing protein 1 (Saccharomyces cerevisiae (strain ATCC 204508 / S288c) (Baker's yeast)) (UniProt P32657). Nature of the assay: ScCHD-1 Enzyme Inhibition Assay. Further: in the data most compounds retested in dose-response had high values. It is filed as functional. The conditions noted are these: 30 µM.
Chain of Chromo domain-containing protein 1 (Saccharomyces cerevisiae (strain ATCC 204508 / S288c) (Baker's yeast)) (P32657 whole entry, the tested form may be a part): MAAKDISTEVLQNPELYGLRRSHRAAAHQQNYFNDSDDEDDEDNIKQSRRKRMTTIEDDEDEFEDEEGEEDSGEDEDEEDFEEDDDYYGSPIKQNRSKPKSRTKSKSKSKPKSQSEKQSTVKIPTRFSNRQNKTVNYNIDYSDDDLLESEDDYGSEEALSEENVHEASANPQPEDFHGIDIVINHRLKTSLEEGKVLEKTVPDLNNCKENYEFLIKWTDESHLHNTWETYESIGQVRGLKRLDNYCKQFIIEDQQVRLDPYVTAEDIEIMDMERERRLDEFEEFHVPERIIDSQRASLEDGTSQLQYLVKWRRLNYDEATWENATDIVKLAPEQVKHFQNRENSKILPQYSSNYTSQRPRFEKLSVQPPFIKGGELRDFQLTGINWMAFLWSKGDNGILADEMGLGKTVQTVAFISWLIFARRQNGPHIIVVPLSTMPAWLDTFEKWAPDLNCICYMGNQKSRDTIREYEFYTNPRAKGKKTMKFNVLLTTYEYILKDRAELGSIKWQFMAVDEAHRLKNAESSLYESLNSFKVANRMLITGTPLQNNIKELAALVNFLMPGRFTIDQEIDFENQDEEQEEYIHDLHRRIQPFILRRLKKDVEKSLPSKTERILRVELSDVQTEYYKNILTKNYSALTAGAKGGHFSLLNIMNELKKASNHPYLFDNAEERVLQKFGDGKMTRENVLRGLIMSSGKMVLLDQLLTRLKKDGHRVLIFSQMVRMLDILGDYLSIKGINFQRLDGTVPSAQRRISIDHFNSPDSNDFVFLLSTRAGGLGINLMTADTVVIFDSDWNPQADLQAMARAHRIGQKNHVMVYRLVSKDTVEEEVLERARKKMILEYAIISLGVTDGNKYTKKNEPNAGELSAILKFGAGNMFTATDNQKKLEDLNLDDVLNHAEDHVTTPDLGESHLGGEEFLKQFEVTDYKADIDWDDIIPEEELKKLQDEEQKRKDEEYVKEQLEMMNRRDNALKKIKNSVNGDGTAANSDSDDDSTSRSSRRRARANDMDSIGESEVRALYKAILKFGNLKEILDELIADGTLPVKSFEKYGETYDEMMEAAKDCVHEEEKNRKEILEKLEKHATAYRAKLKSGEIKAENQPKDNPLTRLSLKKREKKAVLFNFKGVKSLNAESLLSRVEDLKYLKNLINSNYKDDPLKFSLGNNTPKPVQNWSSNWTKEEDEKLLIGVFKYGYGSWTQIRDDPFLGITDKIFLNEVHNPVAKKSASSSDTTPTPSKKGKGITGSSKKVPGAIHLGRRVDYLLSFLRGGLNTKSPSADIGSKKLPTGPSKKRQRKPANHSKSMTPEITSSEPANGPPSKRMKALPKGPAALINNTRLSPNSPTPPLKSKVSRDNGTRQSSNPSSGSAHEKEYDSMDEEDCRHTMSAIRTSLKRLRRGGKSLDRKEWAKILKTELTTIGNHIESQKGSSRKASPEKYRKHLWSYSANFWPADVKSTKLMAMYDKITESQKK

For some assays here: Potency and affinity values are given separately.

Eight compounds from ChEMBL document CHEMBL3988442, “University of Dundee, Small-Polar-MMV Screening Library” (2021) can be followed below.

Chain of Protein translocase subunit SecA (Escherichia coli (strain K12)) (P10408 whole entry): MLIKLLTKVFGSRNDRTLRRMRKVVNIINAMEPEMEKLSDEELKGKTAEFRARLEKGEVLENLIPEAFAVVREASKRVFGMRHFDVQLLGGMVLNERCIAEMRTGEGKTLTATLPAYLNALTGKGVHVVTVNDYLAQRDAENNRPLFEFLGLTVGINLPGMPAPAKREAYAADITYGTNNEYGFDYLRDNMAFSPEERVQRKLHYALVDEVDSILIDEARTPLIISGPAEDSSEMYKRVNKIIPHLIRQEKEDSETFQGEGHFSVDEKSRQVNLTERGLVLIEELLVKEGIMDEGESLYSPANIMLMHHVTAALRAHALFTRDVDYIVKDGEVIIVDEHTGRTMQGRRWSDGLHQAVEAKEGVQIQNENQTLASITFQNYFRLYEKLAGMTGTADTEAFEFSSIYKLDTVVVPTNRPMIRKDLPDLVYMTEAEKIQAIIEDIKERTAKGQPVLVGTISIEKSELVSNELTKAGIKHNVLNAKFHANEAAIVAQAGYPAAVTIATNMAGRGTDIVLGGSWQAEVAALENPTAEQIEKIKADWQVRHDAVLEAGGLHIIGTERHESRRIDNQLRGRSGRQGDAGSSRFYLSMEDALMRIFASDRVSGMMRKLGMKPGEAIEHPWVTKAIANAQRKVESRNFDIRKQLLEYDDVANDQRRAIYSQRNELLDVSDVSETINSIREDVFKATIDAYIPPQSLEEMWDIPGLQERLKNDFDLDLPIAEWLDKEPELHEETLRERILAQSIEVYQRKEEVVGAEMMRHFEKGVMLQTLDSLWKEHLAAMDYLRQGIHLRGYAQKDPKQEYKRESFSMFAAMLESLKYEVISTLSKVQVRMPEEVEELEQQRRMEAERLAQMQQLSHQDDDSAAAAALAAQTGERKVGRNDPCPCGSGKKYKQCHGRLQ

In the case of `Cc1cnc(CN2CCCC(c3cc(C(F)(F)F)[nH]n3)C2)cn1` (stereo not given), the Percent Effect is -4.31% in [1]; 2.67% in assay [2]; 2.93% in [3]; -2.21% in assay [4]; 3.55% in assay [5]; 2.97% in assay [6]. The Percent Effect was 10.5% in [7], 4.74% in assay [8], 17.9% in [9] and -4.75% in [10].

For `CCOCC1CN(Cc2ccc(OC)cc2)Cc2nn(C)cc21` (stereo not given), the Percent Effect is -9.46% in [1]; 3.9% in assay [2]; 2.27% in assay [3]; -1.46% in assay [4]; 0.405% in assay [5]; 9.62% in assay [6]. The Percent Effect was 15.7% in assay [7], 2.63% in assay [8], 2.56% in [9] and 0.496% in [10].

As for `CCc1nc(C2CCCN2C(=O)CCn2cncn2)no1` (stereo not given), the Percent Effect was -0.886% in assay [1]; 0% in [2]; 9.32% in [3]; -1.49% in assay [4]; 1.02% in [5]; 3.51% in [6]. Moreover, the Percent Effect in [7] was 3.97%; in assay [8] it was 0.98%; in [9], -2.35%; in [10] it was -0.634%.

With `Cc1ccc(-c2nc(CCNC(=O)CCN3CCOC3=O)co2)cc1`, the Percent Effect is -3.11% in assay [1]; 5.33% in assay [2]; 5.5% in [3]; -0.602% in [4]; 8.87% in [5]; 7.72% in [6]. Further, the Percent Effect in assay [7] is 33.2%; in assay [8] it was 6.84%; in assay [9] it was 5.13%; in assay [10], -8.83%.

For the compound `CC(=O)N(Cc1ncc(C)o1)C1CCN(CCCc2cnn(C)c2)C1` (stereo not given), the Percent Effect in [1] is -1.84%; in [2] it was 18.7%; in [3] it was -5.35%; in assay [4], 1.41%; in [5], -3.99%; in assay [6] it was 26.2%. For the same compound, the Percent Effect was 2.97% in [7], 4.74% in assay [8], 12.8% in [9] and -12.6% in assay [10].

`Cc1cnc(CN(C)C2CCN(Cc3ccccc3C#N)C2)o1` (stereo not given): the Percent Effect is 0.623% in [1]; 13.3% in assay [2]; -5.38% in [3]; -5.82% in assay [4]; 3.1% in assay [5]; 18.4% in [6]. Further, the Percent Effect was 2.92% in [7], 3.68% in assay [8], 7.69% in assay [9] and -11.8% in assay [10].

With `Cc1ccc(-c2nc(CN3CCCC3Cn3cc(C)cn3)no2)cc1` (stereo not given), the Percent Effect in assay [1] was -2.04%; in [2], 5.33%; in assay [3], 2.03%; in assay [4], 4.02%; in [5], -8.43%; in [6] it was 22.6%. The Percent Effect in [7] was 12.1%; in assay [8], 1.58%; in assay [9], 10.3%; in assay [10] it was -12%.

With `Cc1cc(CN2CCCC2c2noc(C)n2)no1` (stereo not given), the Percent Effect in [1] is 3.19%; in assay [2], 2.67%; in assay [3], 5.36%; in assay [4], -2.41%; in [5], 3.99%; in assay [6], 6.7%. In addition, the Percent Effect was 2.71% in assay [7], 0.526% in assay [8], -2.56% in assay [9] and -6.2% in [10].
